Sampled rows, rich in hits. Any-hit rate of the full collection: about 1.4%.
RE007 growth inh: less growth of the S. pombe RE007 Vpr strain | hit rate 0.21% among 360,000 | Potency, µM (doses to about 92.2 µM), hits mostly inhibitors | AID 651644 | S. pombe RE007 Vpr strain, BacTiter-Glo ATP luminescence, 24 h; active = well fitted falling curve with a large enough effect; inconclusive = small, poorly fitted or top-dose-only effect; inactive = no such curve, though single readings can be large or run the other way; note: nearly all actives have a fitted effect of over 50% in size
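Fission yeast strain RE007, carrying one chromosomally integrated HIV-1 vpr copy, was seeded at OD 0.01 in PMG+AL medium with 23 nL pinned compound. After 24 h at 30 °C and 99% humidity, viability was read by BacTiter-Glo luminescence.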
AmpC detergent: blocks E. coli AmpC beta-lactamase in detergent assay. P00811. AmpC hydrolysis of nitrocefin, absorbance 480 nm, 0.01% Triton. Potency, µM (doses to about 114 µM), usual class: inhibitors. hit rate 0.041% among 370,000. AID 485294; note: nearly all actives have a fitted effect of over 25% in size
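20 mM phosphate pH 7.0 + 0.01% (detergent screen) or 0.0001% Triton X-100; 5.3 nM AmpC reagent; cpd preinc 15 min RT; nitrocefin (800 uM stock) to start; A480 q20 s × 4 min; Activity was normalised to no-enzyme and no-compound control wells.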
Tb PYK inh: inhibitors of Trypanosoma brucei pyruvate kinase | TbPYK enzyme, Kinase-Glo Plus ATP luminescence, 45 min | AID 624173 | Potency, µM (highest dose often 76.8 µM), most hits filed as inhibitors | hit rate 0.12% among 410,000; note: nearly all actives have a fitted effect of over 50% in size
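Glycolytic pyruvate kinase of T. brucei was incubated with substrate, test compound and 130 uM ADP for 45 minutes at room temperature. Luminescent Kinase-Glo Plus signal was measured after 10 minutes.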
LmPK inhibitor: inhibitors of Leishmania mexicana pyruvate kinase | purified LmPK, Kinase-Glo ATP luminescence, 1 h | Potency, µM (series often up to 57.5 µM), most hits filed as inhibitors | hit rate 0.37% among 290,000 | Q27686
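Purified LmPK (0.1 nM) with 0.5 mM PEP and 0.1 mM ADP in imidazole buffer pH 7.2 with MgCl2/KCl, 1 h at room temperature. ATP formed was read by luciferase luminescence and normalized to no-enzyme and uninhibited controls.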
AmpC no deterg: inhibitors of E. coli AmpC beta-lactamase without detergent; Potency, µM (titrated, usually from 57.1 µM), actives largely listed as inhibitors; P00811; AmpC nitrocefin hydrolysis, absorbance 480 nm, 0.0001% Triton; AID 485341; hit rate 0.52% among 330,000; note: nearly all actives have a fitted effect of over 20% in size
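AmpC (5.3 nM in the dispensed reagent) in 20 mM phosphate pH 7.0 with 0.01% (detergent screen) or 0.0001% Triton X-100 was preincubated with compounds for 15 min at room temperature. Nitrocefin was then added from an 800 uM solution, and hydrolysis was followed at 480 nm.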
Giardia FBPA inh-1: blocks Giardia fructose-bisphosphate aldolase activity; purified Giardia FBPA; hit rate 0.71% among 290,000; A8B2U2; AID 2451; Potency, µM (highest dose often 59.6 µM), usual class: inhibitors; note: nearly all actives have a fitted effect of over 55% in size
Target sequence (A8B2U2 whole entry, looked up): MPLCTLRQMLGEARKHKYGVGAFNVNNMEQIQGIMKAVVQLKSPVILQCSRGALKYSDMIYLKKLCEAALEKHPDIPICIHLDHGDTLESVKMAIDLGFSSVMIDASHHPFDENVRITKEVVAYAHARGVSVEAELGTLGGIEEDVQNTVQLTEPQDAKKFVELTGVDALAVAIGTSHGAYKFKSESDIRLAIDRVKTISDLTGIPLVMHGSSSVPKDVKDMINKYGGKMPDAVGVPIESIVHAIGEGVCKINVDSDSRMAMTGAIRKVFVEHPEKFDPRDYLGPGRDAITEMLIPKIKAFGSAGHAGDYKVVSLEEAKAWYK
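40 nM FBPA preincubated 10 min at RT with compound (up to 57.5 uM final), then substrate plus GAPDH/TPI/NAD/arsenate coupling and diaphorase/resazurin added. Fluorescence read after 20 min at RT, 525/598 nm.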
Giardia growth: blocks growth of Giardia lamblia trophozoites. Giardia lamblia trophozoite growth inhibition. shares compounds with Giardia FBPA inh-1. Potency, µM (highest dose often 57.5 µM), hits mostly inhibitors. hit rate 5% among 1,500. AID 2785;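 note: trophozoites exposed to compound for 48 h at 37 °C; nearly all actives have a fitted effect of over 70% in size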
Mammal cell tox: counter-screen for Giardia aldolase inhibitors: mammalian cell toxicity | mammalian cell viability counter-screen, qHTS | shares compounds with Giardia FBPA inh-1 | hit rate 4% among 1,500 | Potency, µM (series often up to 57.5 µM), hits mostly inhibitors;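 note: Chinese hamster ovary cells used as mammalian cytotoxicity surrogate; viability measured as cellular ATP by luminescence; compound exposure lasted 48 h before reading; nearly all actives have a fitted effect of over 60% in size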
Giardia FBPA inh-2: confirmation of Giardia fructose-bisphosphate aldolase inhibitors; shares compounds with Giardia FBPA inh-1; purified Giardia aldolase enzyme activity, qHTS; Potency, µM (series often up to 57.5 µM), actives largely listed as inhibitors; hit rate 5% among 1,500; note: nearly all actives have a fitted effect of over 45% in size
Rabbit aldolase: rabbit FBP aldolase inhibition by Giardia aldolase hits. shares compounds with Giardia FBPA inh-1. Rabbit muscle FBPA enzyme inhibition, selectivity counter-screen. Potency, µM (series often up to 57.5 µM), most hits filed as inhibitors. hit rate 4% among 1,500. AID 2794; note: nearly all actives have a fitted effect of over 60% in size
GAPDH coupling: GAPDH inhibition flagged for Giardia aldolase hits; shares compounds with Giardia FBPA inh-1; GAPDH coupling enzyme counterscreen, biochemical, qHTS; Potency, µM (top dose mostly 57.5 µM), most hits filed as inhibitors; hit rate 6% among 1,500; AID 2795; note: nearly all actives have a fitted effect of over 55% in size
Hits are given with their value; i = inactive; ? = inconclusive; nt = not tested or not shown; [ ] = another dose, or the depositor's remark. Unless noted, calls come from the whole dose curve; as a rule, active = well fitted curve in the direction sought with a large enough effect; inconclusive = small, poorly fitted or top-dose-only effect, or another doubt; inactive = no such curve, though single readings can be large; an effect the other way counts as inactive or inconclusive.

SMILES	RE007 growth inh	AmpC detergent	Tb PYK inh	LmPK inhibitor	AmpC no deterg	Giardia FBPA inh-1	Giardia growth	Mammal cell tox	Giardia FBPA inh-2	Rabbit aldolase	GAPDH coupling
CC(C)(C)CC(C)(C)NCC(=O)Nc1c2c(nc3ccccc13)CCC2	i	i	i	i	i	4.5µM	i	i	i	i	i
COc1cc2c(C(=O)N3CCN(c4cccc(C)c4)C(C)C3)cn(CC(C)C)c(=O)c2cc1OC (stereo not drawn)	nt	i	i	nt	nt	nt	nt	nt	nt	nt	nt
Nc1nc(=S)n(-c2ccccc2)[nH]1	i	i	i	i	i	7.1µM	i	i	i	i	i
NNc1nc2c(-c3ccc(Cl)cc3)nnn2c2ccccc12	i	?	i	i	i	14µM	?	?	i	i	i
Cc1cc(C)nc(N/N=C/C2=C(O)CC(c3ccc(F)cc3)CC2=O)n1 (stereo not drawn)	i	i	i	i	i	i	i	?	i	i	i
CCC(C)NCCOc1cc(C)cc(C)c1C (stereo not drawn)	i	i	i	i	i	16µM	i	i	i	i	i
Nn1c(Cc2ccccc2F)n[nH]c1=S	i	i	i	i	i	14µM	i	i	i	i	i
CN(C)CCNC(C(=O)Nc1cccc(C(F)(F)F)c1)c1ccccc1 (stereo not drawn)	i	i	i	i	i	18µM	i	i	i	i	i
CCc1cccc2c(C(=O)COC(=O)c3ccccc3)c[nH]c12	i	?	i	i	i	i	nt	nt	nt	nt	nt
COc1ccc(OC)c(-c2csc(NC(=O)c3ccc(F)cc3)n2)c1	i	i	i	i	i	22µM	i[10.4 µM]	i	i	i	i
O=C(NN1C(=O)/C(=C/C=C/c2ccco2)SC1=S)c1ccncc1	i	?	i	i	i	7.1µM	i	i	?	?	i
Cc1ccc(NC(=S)c2ccncc2)cc1	i	i	i	i	i	28µM	i	i	i	i	i
CCC(CC)c1nn2c(N)c(/C=C3\C=Nc4ccccc43)c(=O)nc2s1	i	i	i	i	i	i	nt	nt	nt	nt	nt
CCN1CCN(CC(=O)Nc2ccc(OC(F)(F)F)cc2)CC1	i	i	i	i	i	18µM	i	i	i	i	i
Nc1ncnc2c1ncn2[C@@H]1O[C@H](COP(=O)(O)CP(=O)(O)OP(=O)(O)O)[C@H](O)[C@H]1O	nt	nt	nt	nt	nt	i	nt	nt	nt	nt	nt
COc1cc([C@@H]2c3cc4c(cc3[C@@H](O[C@@H]3O[C@H]5CO[C@H](C)O[C@H]5[C@H](O)[C@@H]3O)[C@H]3COC(=O)[C@H]23)OCO4)cc(OC)c1OP(=O)(O)O	nt	nt	i	nt	nt	nt	nt	nt	nt	nt	nt
C/C(CCC(C)C)=N\NC(=S)NCc1ccccc1	i	i	i	i	i	16µM	i	i	i	i	i
Cc1cccc(CNC(=O)C2CCN(S(=O)(=O)c3ccc4c(c3)CCCN4C(=O)C3CCC3)CC2)c1	nt	i	i	nt	nt	nt	nt	nt	nt	nt	nt
Cc1ccc(C)c(N2CCN(CCN3CCCCC3)CC2)c1	i	i	i	i	i	16µM	?	i	i	i	i
COc1ccc(OC)c(C2CC(=O)N3CN(c4cccc(Cl)c4C)CSC3=C2C#N)c1 (stereo not drawn)	i	i	3.5µM	i	i	1.4µM	?	i	i	?	?
CCC(C)c1ccccc1NC(=O)C(C)N(C)Cc1cccc(OC)c1 (stereo not drawn)	i	i	i	i	i	20µM	?	i	i	i	i
CCc1cccc(CC)c1NC(=O)c1c(C)oc2ccc(O)c(CN3CCN(C)CC3)c12	nt	i	i	nt	nt	nt	nt	nt	nt	nt	nt
Cc1ccc(SCC(=O)OCC(=O)NC2CCCCCCC2)cc1	i	i	i	nt	i	nt	nt	nt	nt	nt	nt
CCN(C(=O)c1ccc2c(c1)N(Cc1cccc(Cl)c1)C(=O)c1ccccc1S2=O)c1ccccc1 (stereo not drawn)	nt	i	i	nt	nt	nt	nt	nt	nt	nt	nt

Bioassay records deposited in PubChem by National Center for Advancing Translational Sciences (NCATS).
